Some test systems named below: K-562 leukemia; MALME-3M melanoma; MDA-MB-231 breast; RXF 393 renal; SF-268 CNS; SF-295 CNS; SF-539 CNS; UACC-257 melanoma; M14 melanoma; HCT-15 colon; HT29 colon; SNB-75 CNS; U251 CNS; PC-3 prostate; SK-MEL-5 melanoma; UACC-62 melanoma; LOX IMVI melanoma; SK-MEL-28 melanoma; SK-MEL-2 melanoma; SNB-19 CNS.
Common to all, as to experiment: NCI-60 one-dose screen, 48 h (100 = growth as untreated, 0 = no growth, -100 = all killed)
Holding throughout (details): 10 µM unless noted

This note sets out measurements from PubChem BioAssay (NCI).

Each structure is given as a SMILES string. About 83,000 compounds went through this panel and 20% of them were active in at least one assay; those are over-represented in the sample as a whole.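 Testing used 96-well plates and a 48-hour single-concentration exposure. Example: -40 means 40% of the starting cells died.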 A number with no mark means an inactive call. The source made the active and inactive calls. Rule for the calls: active = growth percent below 10; inactive = the rest.

Regarding `Nc1ccc(C2=Nc3cccc4cccc(c34)S2)cc1`, the growth in the experiment on K-562 leukemia is 88.3%; with MALME-3M melanoma, 94.5%; in the experiment on MDA-MB-231 breast, 60%; in the experiment on RXF 393 renal, 107%; in the experiment on SF-268 CNS, 88.9%; in the experiment with SF-295 CNS it was 73%. Further, the growth in the experiment with SF-539 CNS is 102%; in the experiment with UACC-257 melanoma, 84.3%; in the experiment with M14 melanoma, 83.9%; with HCT-15 colon, 54.5%; with HT29 colon, 98.5%; in the experiment with SNB-75 CNS, 71.4%. For the same molecule, the growth with U251 CNS is 91.8%; in the experiment with PC-3 prostate it was 71.6%; with SK-MEL-5 melanoma, 88.9%; with UACC-62 melanoma, 79.8%; in the experiment with LOX IMVI melanoma it was 91.8%; in the experiment on SK-MEL-28 melanoma, 111%. Also, the growth with SK-MEL-2 melanoma was 87.5%.

As for `O=[N+]([O-])c1ccc(N/N=C\c2ccccc2[N+](=O)[O-])nc1`, the growth with K-562 leukemia was 94.6%; with MALME-3M melanoma, 117%; in the experiment with MDA-MB-231 breast it was 110%; in the experiment with RXF 393 renal, 102%; with SF-268 CNS, 107%; with SF-295 CNS it was 103%. Also, the growth was 109% in the experiment with SF-539 CNS; 119% with UACC-257 melanoma; 126% in the experiment with M14 melanoma; 100% in the experiment with HCT-15 colon; 104% with HT29 colon; 103% with SNB-75 CNS. Besides, the growth in the experiment on SNB-19 CNS was 99.4%; in the experiment with PC-3 prostate, 99.7%; in the experiment on SK-MEL-5 melanoma, 105%; with UACC-62 melanoma, 96.7%; in the experiment on LOX IMVI melanoma, 105%; in the experiment with SK-MEL-28 melanoma it was 110%. In addition, the growth in the experiment with SK-MEL-2 melanoma is 95.6%.

`CC12CCC3C(CCC4CC(=O)/C(=C\O)CC43C)C1CCC(=O)O2` (stereo unspecified): the growth in the experiment on K-562 leukemia was 104%; in the experiment with MALME-3M melanoma, 124%; in the experiment on MDA-MB-231 breast, 111%; in the experiment with RXF 393 renal it was 141%; with SF-268 CNS, 108%; in the experiment on SF-295 CNS, 109%. The growth in the experiment on SF-539 CNS was 111%; with UACC-257 melanoma it was 115%; in the experiment on M14 melanoma, 95.2%; in the experiment on HCT-15 colon, 121%; in the experiment on HT29 colon, 108%; with SNB-75 CNS, 97.5%. In addition, the growth with SNB-19 CNS was 119%; with U251 CNS it was 100%; in the experiment with SK-MEL-5 melanoma it was 113%; with UACC-62 melanoma, 109%; with SK-MEL-28 melanoma, 114%; with SK-MEL-2 melanoma, 121%.

With `O=C(Nc1ccc(Cl)cc1)Nc1ccc(Oc2nncc3ccccc23)cc1`, the growth in the experiment on K-562 leukemia is 5.58% (active); with MALME-3M melanoma, 0.777% (active); in the experiment on MDA-MB-231 breast it was -25.2% (active); in the experiment with RXF 393 renal it was -91.2% (active); in the experiment with SF-268 CNS, 12.6%; in the experiment with SF-295 CNS it was 40.7%. In addition, the growth in the experiment on SF-539 CNS is -76.5% (active); with UACC-257 melanoma, 34.4%; with M14 melanoma it was 7.3% (active); with HCT-15 colon, 2.76% (active); in the experiment on HT29 colon, 0.517% (active); in the experiment on SNB-75 CNS it was -3.13% (active). The growth with U251 CNS was -31.1% (active); in the experiment on PC-3 prostate it was -29% (active); in the experiment on SK-MEL-5 melanoma, -43.3% (active); with UACC-62 melanoma it was -14.3% (active); in the experiment on LOX IMVI melanoma, -77.3% (active); in the experiment on SK-MEL-28 melanoma it was -31.6% (active). Also, the growth with SK-MEL-2 melanoma was 12.4%.

For `COc1ccc(-c2csc(NC(=O)c3cc(OC)c(OC)c(OC)c3)n2)cc1`, the growth is 113% in the experiment with K-562 leukemia; 96.2% with MALME-3M melanoma; 109% in the experiment on MDA-MB-231 breast; 87.9% with RXF 393 renal; 102% in the experiment on SF-268 CNS; 91.9% in the experiment on SF-295 CNS. The growth in the experiment on SF-539 CNS was 112%; with UACC-257 melanoma it was 98.5%; in the experiment with M14 melanoma, 116%; in the experiment on HCT-15 colon, 107%; in the experiment on HT29 colon it was 110%; with SNB-75 CNS, 102%. Moreover, the growth was 94% in the experiment on SNB-19 CNS; 90.9% with PC-3 prostate; 98.5% in the experiment with SK-MEL-5 melanoma; 89% in the experiment on UACC-62 melanoma; 101% with SK-MEL-28 melanoma.

`NC(=Nc1ccccc1)SCCCCSC(N)=Nc1ccccc1`: the growth in the experiment with K-562 leukemia is 44.5%; in the experiment on MALME-3M melanoma, 102%; in the experiment with MDA-MB-231 breast it was 67.5%; with RXF 393 renal, 73.6%; in the experiment on SF-268 CNS, 90%; in the experiment with SF-295 CNS it was 77.5%. Further, the growth in the experiment on SF-539 CNS was 114%; in the experiment with UACC-257 melanoma, 101%; in the experiment on M14 melanoma, 84.6%; in the experiment on HCT-15 colon it was 83.1%; in the experiment with HT29 colon, 94.8%; in the experiment on SNB-75 CNS it was 68%. The growth with SNB-19 CNS was 99.3%; in the experiment with U251 CNS, 72.4%; in the experiment on SK-MEL-5 melanoma, 93.7%; in the experiment on UACC-62 melanoma, 66.5%; with SK-MEL-28 melanoma, 96.7%; with SK-MEL-2 melanoma it was 98.5%.

As for `O=C(C(Br)Br)C(Br)C(Br)c1ccccc1` (stereo unspecified), the growth is 18.9% with K-562 leukemia; -37.9% (active) with MALME-3M melanoma; 109% with MDA-MB-231 breast; 25.3% in the experiment with RXF 393 renal; 116% in the experiment with SF-268 CNS; 116% with SF-295 CNS. In addition, the growth is 97.2% in the experiment with SF-539 CNS; 57.7% with UACC-257 melanoma; 81.5% with M14 melanoma; 20.5% in the experiment with HCT-15 colon; -5.3% (active) in the experiment on HT29 colon; 115% in the experiment on SNB-75 CNS. Moreover, the growth in the experiment on SNB-19 CNS was 112%; in the experiment with PC-3 prostate, 101%; in the experiment on SK-MEL-5 melanoma, 99.3%; in the experiment on UACC-62 melanoma, 95.2%; in the experiment with LOX IMVI melanoma it was 53.3%; in the experiment with SK-MEL-28 melanoma, 106%. Besides, in the experiment with SK-MEL-2 melanoma, the growth was 117%.

Turning to `COc1ccc(C(=O)Nc2nc(-c3ccc(Cl)cc3)cs2)cc1`, the growth with K-562 leukemia is 104%; in the experiment with MALME-3M melanoma it was 111%; in the experiment on MDA-MB-231 breast it was 105%; in the experiment with RXF 393 renal, 97.1%; in the experiment on SF-268 CNS it was 105%; in the experiment on SF-295 CNS it was 97.5%. Further, the growth in the experiment on SF-539 CNS was 93%; in the experiment with UACC-257 melanoma it was 98.5%; in the experiment on M14 melanoma, 113%; in the experiment with HCT-15 colon, 94.9%; in the experiment with HT29 colon, 114%; in the experiment on SNB-75 CNS it was 98.7%. Besides, the growth with SNB-19 CNS was 104%; with PC-3 prostate it was 98.3%; in the experiment on SK-MEL-5 melanoma, 98.9%; in the experiment on UACC-62 melanoma it was 102%; in the experiment with SK-MEL-28 melanoma, 101%.
